Laboratory results reported in PubChem BioAssay (NCI).
“And” between values parts separate entries of the source, which are not always exact repeats. Identical values can stand only once. The panel holds about 83,000 compounds, 20% with a hit somewhere; the sample as a whole holds those more often.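 Single-dose data. Exposure time 48 hours. Values below 10 considered active.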 Values without a mark were called inactive. The source made the active and inactive calls.

test system: MDA-MB-468 breast; test: NCI-60 one-dose screen, 48 h (100 = growth as untreated, 0 = no growth, -100 = all killed); settings: 10 µM unless noted

Question: For `CCn1c(=S)sc2c(Nc3ccc(F)cc3)nc(-c3cccnc3)nc21`, which growth is on record?
Answer: The growth was 79.8%.

Question: How did the growth turn out when `CN(C)CCCCC(C(=O)CBr)(c1ccccc1)c1ccccc1` was run?
Answer: The growth was -53.1% (active).

Question: With `O=C(CN1CCN(c2cc3c(cc2F)c(=O)c(C(=O)N/N=C/c2ccccc2O)cn3C2CC2)CC1)N/N=C\c1ccccc1O` as the compound, how does the growth read?
Answer: Its growth is -4.47% (active).

Question: Which growth does the source give for `O=C(O)C1C2CCC1C(O)C2` (stereo not given) here?
Answer: Its growth is 97.7% and 110%.

Question: How did the growth turn out when `C[C@@H]1C[C@H]2C(=O)O[C@@H](C)C(NC(=O)[C@H](Cc3cc(F)cc(F)c3)NC(=O)Nc3ccc(Cl)cc3F)C(=O)N3CCC[C@H]3C(=O)N3CCCC[C@H]3C(=O)N[C@@H](CO)C(=O)N2C1` (stereo not given in full) was run?
Answer: The growth was -10.4% (active).

Question: `CN1CCC(OC2c3ccccc3CCc3ccccc32)CC1` was tested. Which growth did it give?
Answer: The growth was 89.6%.

Question: Which growth does the source give for `COc1cccc(-c2nc3sccn3c2-c2ccnc(NCCNC(=O)Nc3cccc(C(F)(F)F)c3)n2)c1` here?
Answer: Its growth is 39.6%.

Question: Which growth does the source give for `Nc1ccccc1NC(=O)CCCCCCC(=O)Nc1ccc2c(c1)/C(=C/c1ccc[nH]1)C(=O)N2` here?
Answer: Its growth is 32.9%.

Question: Which growth does the source give for `CCOC(=O)c1cc2c(n1Cc1cc(OC)cc(OC)c1)-c1oncc1CCC2` here?
Answer: Its growth is 22.4%.

Question: With `O=C1/C(=C/c2cccs2)CCC/C1=C\c1cccs1` as the compound, how does the growth read?
Answer: The growth was -45.5% (active).

Question: For `Nc1ncc(-c2ccc3ncnc(N4CCc5cc(F)c(Cl)cc54)c3c2)cc1C(F)(F)F`, which growth is on record?
Answer: The growth was -26.1% (active).

Question: How did the growth turn out when `CCOc1cccc(/C=N/NC(=O)C(=O)Nc2cccc(C(F)(F)F)c2)c1O` was run?
Answer: The growth was 1.46% (active).

Question: With `O=C(N/N=C/c1ccc(Cl)cc1)c1ccc(Cc2n[nH]c(=O)c3cccnc23)cc1` as the compound, how does the growth read?
Answer: The growth was 89.8%.

Question: For `CCCCCCC(C)N(CC(C)(C)O)C(=O)c1ccc([N+](=O)[O-])cc1` (stereo not given), which growth is on record?
Answer: The growth was 96.1%.

Question: How did the growth turn out when `Cn1c(=O)c2[nH]c(C(O)C(O)C(O)C(O)CO)nc2n(C)c1=O` (stereo not given) was run?
Answer: Its growth is 118%.

Question: Which growth does the source give for `COc1cc(/C=C/C(=O)Nc2cccnc2Nc2cc(OC)c(OC)c(OC)c2)cc(OC)c1OC` here?
Answer: Its growth is 99.8%.

Question: For `Cc1cc(Br)c2nsnc2c1[N+](=O)[O-]`, which growth is on record?
Answer: The growth was -24.6% (active).

Question: How did the growth turn out when `CC(C)c1cc(C(C)C)c(S(=O)(=O)Oc2ccc(NC(=O)c3ccc(Cl)cc3)cc2)c(C(C)C)c1` was run?
Answer: Its growth is 8.01% (active).

Question: With `O=C(O)c1ccc(-n2cc(CNc3cccc(Cl)c3)c(-c3ccc(F)cc3)n2)cc1` as the compound, how does the growth read?
Answer: The growth was 109%.

Question: How did the growth turn out when `Cc1c2cnccc2c(C)c2c1c1cc(CO)ccc1n2C` was run?
Answer: Its growth is -65.7% (active).

Question: For `O=C(O)c1ccc(-c2ccc(/C=N/Nc3nc(Nc4ccccc4)nc(N4CCCCC4)n3)o2)cc1`, which growth is on record?
Answer: The growth was 92.1%.

Question: For `COc1cc2c(c(OC)c1OC)-c1ccc(NN(C(=O)c3ccccc3)C(=O)c3ccccc3)c(=O)cc1[C@@H](NC(C)=O)CC2` (tested in a mixture with another compound), which growth is on record?
Answer: Its growth is 19.5%.

Question: With `Clc1cc(Cl)cc(Nc2ccc3cc(OCCCN4CCOCC4)ccc3n2)c1` as the compound, how does the growth read?
Answer: The growth was 40.9%.

Question: `COc1ccc(-c2nc3sc(-c4ccccc4)c(-c4ccccc4)n3c2/C=C/c2ccc(F)cc2)cc1` was tested. Which growth did it give?
Answer: The growth was 82.7%.

Question: How did the growth turn out when `Cc1cc(=O)oc2cc(Oc3nc(-c4ccc(Cl)cc4)cn4c(-c5ccc(Cl)cc5)cnc34)ccc12` was run?
Answer: Its growth is 84.8%.

Question: `COc1cc(CC(=O)c2ccc(O)c(OC)c2)ccc1O` was tested. Which growth did it give?
Answer: The growth was 101%.

Question: With `Cc1ccc(N=c2nc3sc4c(C)ccc(C)c4n3c(N)c2C#N)cc1` as the compound, how does the growth read?
Answer: Its growth is 115%.

Question: How did the growth turn out when `C#CCNCCCN1C(=O)c2ccc3c4c(ccc(c24)C1=O)C(=O)N(CCCNCC#C)C3=O` was run?
Answer: The growth was -85.6% (active).

Question: How did the growth turn out when `COc1cc(C=C2C(=O)N(C)C(=O)N(C)C2=O)cc(CN2CCCCC2)c1O` was run?
Answer: The growth was 104%.

Question: Which growth does the source give for `Nc1nc(N)c2cc(Sc3cccc(C(F)(F)F)c3)ccc2n1` here?
Answer: The growth was -4.8% (active).

Question: How did the growth turn out when `CCOC(=O)CCC(=O)P(=O)(O)O` was run?
Answer: Its growth is 114%.

Question: How did the growth turn out when `COC[C@]12CCC(C)(C)C[C@H]1C1=CC[C@@H]3[C@@]4(C)CCCNC(C)(C)[C@@H]4CC[C@@]3(C)[C@]1(C)CC2` was run?
Answer: The growth was -82.1% (active).

Question: How did the growth turn out when `O=C(/C=C/c1ccccc1Cl)c1cccc(OCCCCOc2cccc(C(=O)/C=C/c3ccccc3Cl)c2)c1` was run?
Answer: The growth was 110%.

Question: `CCC(O)c1ccc(Br)cc1NC(=O)c1cccc(Cl)c1` (stereo not given) was tested. Which growth did it give?
Answer: Its growth is 4.57% (active).

Question: Which growth does the source give for `CC(C)(C)OC(=O)N1C=C/C(=C\Cn2cc(-c3ccccc3)nn2)CC1` here?
Answer: The growth was 26.4%.

Question: With `CN1CCN(c2nc(C3=C(c4c[nH]c5ccccc45)C(=O)NC3=O)c3ccccc3n2)CC1` as the compound, how does the growth read?
Answer: The growth was 131%.

Question: For `Cc1ccc(-c2csc3nc(C)c(CCCl)c(=O)n23)cc1`, which growth is on record?
Answer: Its growth is 83.6%.

Question: How did the growth turn out when `COc1cc(/C=C/c2cc(/C=C/c3ccc(O)c(OC)c3)n(C(=O)c3ccc(Cl)cc3)n2)ccc1O` was run?
Answer: The growth was 1.45% (active).

Question: How did the growth turn out when `CCc1ccc(CNCC(O)c2ccccc2)cc1` (stereo not given) was run?
Answer: The growth was -1.1% (active).

Question: For `COc1ccc(-c2nc(-c3nc4cc(Cl)c(Cl)cc4[nH]3)c3ccccn23)cc1`, which growth is on record?
Answer: Its growth is 66.6%.
